Tests used:
Test in all cases: PBM binding z-score (relative to random genomic background probes); higher = stronger binding; sequences stand for … in GC…GCGATTGACAGCGTAGAATGAAGG
[1] = tested on: PPARg:RXRa DBDmut IVT, anti-RXR (DBD mutation: RXRa K156A/R161A, NR concentration 270 nM, RXRa partner concentration 90 nM)
How it was run: (§1)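 The probes on custom Agilent 4×180K protein-binding microarrays were double-stranded, with 34-nt variable regions bearing direct-repeat seeds, single-nucleotide variants, half-site ablations and random human genomic background sequences. Incubation lasted 1 h with ligand-free nuclear receptor dimers in PBS pH 7.4, 2% milk, 0.02% Triton X-100, 1 mM DTT, 0.2 mg/mL BSA and 0.4 mg/ml salmon testes DNA. Antibodies against each partner (one per run) detected bound dimers, and fluorescence scans were regression-normalized. Binding z-scores take the random background probes as reference.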

[2] = tested on: PPARg:RXRa IVT, anti-PPARg (NR concentration 270 nM, RXRa partner concentration 90 nM)
How it was run: as §1

[3] = tested on: PPARg DBDmut:RXRa IVT, anti-PPARg (DBD mutation: PPARg1 K132A/R137A, NR concentration 270 nM, RXRa partner concentration 90 nM)
How it was run: as §1

[4] = tested on: PPARg DBDmut IVT, anti-PPARg (DBD mutation: PPARg1 K132A/R137A, NR concentration 270 nM)
How it was run: as §1

[5] = tested on: PPARg homodimer (NR concentration 180 nM)
How it was run: as §1

[6] = tested on: PXR:RXRa (NR concentration 270 nM, RXRa partner concentration 90 nM)
How it was run: as §1

[7] = tested on: PXR homodimer (NR concentration 270 nM)
How it was run: as §1

[8] = tested on: RARa:RXR (NR concentration 270 nM, RXRa partner concentration 90 nM)
How it was run: as §1

[9] = tested on: RARa homodimer (NR concentration 270 nM)
How it was run: as §1

[10] = tested on: RARb:RXRa (NR concentration 270 nM, RXRa partner concentration 90 nM)
How it was run: as §1

[11] = tested on: RARb homodimer (NR concentration 270 nM)
How it was run: as §1

[12] = tested on: RARg:RXRa (NR concentration 270 nM, RXRa partner concentration 90 nM)
How it was run: as §1

[13] = tested on: RARg homodimer (NR concentration 270 nM)
How it was run: as §1

[14] = tested on: RXRa DBDmut IVT, anti-RXR (DBD mutation: RXRa K156A/R161A, NR concentration 90 nM)
How it was run: as §1

[15] = tested on: RXRa homodimer (NR concentration 180 nM)
How it was run: as §1

[16] = tested on: THRa:RXRa (NR concentration 90 nM, RXRa partner concentration 90 nM)
How it was run: as §1

[17] = tested on: THRa homodimer (NR concentration 90 nM)
How it was run: as §1

[18] = tested on: VDR homodimer (NR concentration 270 nM)
How it was run: as §1

Row | Sequence | PBM binding z-score [1] | PBM binding z-score [2] | PBM binding z-score [3] | PBM binding z-score [4] | PBM binding z-score [5] | PBM binding z-score [6] | PBM binding z-score [7] | PBM binding z-score [8] | PBM binding z-score [9] | PBM binding z-score [10] | PBM binding z-score [11] | PBM binding z-score [12] | PBM binding z-score [13] | PBM binding z-score [14] | PBM binding z-score [15] | PBM binding z-score [16] | PBM binding z-score [17] | PBM binding z-score [18]
1 | ATCGTAAGGTCGAAGGTGAGTATACCCACCCGAA | -0.143 | 1.54 | 1.22 | -0.311 | 1.79 | 1.87 | -0.0484 | 3.33 | 0.0373 | 2.74 | 1.59 | 2.97 | 2.44 | 1.58 | 3.4 | 2.98 | 1.59 | 0.909
2 | ATCGCTAGGTAACCAAGTTCAGTGAATGCCGAAC | -0.05 | 0.465 | -0.411 | -0.436 | -0.86 | 1.57 | 1.12 | 0.267 | -0.716 | 0.753 | 0.915 | 0.229 | 0.277 | 0.0688 | 0.062 | 0.934 | -0.378 | 1.7
3 | TCTTGTAGATCAACAGGAGGTGAAGAAAGATCGA | 1.56 | 1.14 | -0.0745 | 1.41 | -0.39 | 0.179 | -0.438 | 0.154 | -0.0996 | 0.194 | 0.000947 | 0.381 | 0.0903 | 0.184 | 0.315 | 0.726 | -0.344 | -0.884
4 | CGAACTAGGTCATTGACAGGGCAGTGAATAGTAA | 8.27 | 7.87 | 2.56 | 1.37 | 2.24 | 1.69 | 0.134 | 2.69 | 0.301 | 3.72 | 2.93 | 5.12 | 4.41 | 2.54 | 2.89 | 2.64 | 0.623 | 1.08
5 | TCGAGTACGTTAGTCGGGGCATTCAGCCAACATA | 0.607 | -0.44 | -0.411 | -0.712 | -0.34 | -0.0967 | -0.478 | -0.134 | -0.667 | 0.019 | 0.0909 | -0.237 | -0.247 | 3.19 | -0.238 | -0.142 | -0.507 | 1.51
6 | CGAACTAGGTCAAGGACTGTGAATCTCCGCACGC | 8.18 | 8.06 | 0.764 | 0.958 | 1.34 | 0.92 | -0.392 | 1.78 | 0.232 | 4.01 | 2.85 | 3.76 | 4.41 | 1.33 | 2.35 | 2.52 | 1.03 | 0.0818
7 | GATACAGGGTCAGCGAGAGGCCAGAGTATGGAAA | 1.16 | 2.78 | -0.0146 | -0.645 | 2.81 | 3.7 | 0.293 | 4.49 | 0.19 | 4.26 | 3.12 | 6.57 | 4.48 | 1.31 | 4.6 | 3.3 | 0.369 | 0.864
8 | TGGCCTAGGTCAGATCGGGCCAGTATACGCTATA | -0.485 | 1.03 | -1.16 | -1.38 | -0.396 | 0.928 | -0.757 | 0.548 | -1.18 | 2.85 | 1.79 | 2.62 | 4.12 | -0.787 | 1.19 | 3.53 | -0.553 | -0.622
9 | CCTACTGAGCCACGAAAGGTCATTGATTCAGTGA | 0.983 | 1.29 | -0.156 | 0.271 | 3.9 | 5.33 | 2.61 | 5.69 | 3.37 | 3.95 | 4.59 | 4.56 | 4.22 | 1.03 | 5.47 | 3.41 | 1.23 | 2.9
10 | TGAATGAGGTTATAAGATCCGGGAACGTTGCAAA | 1.11 | 1.48 | 1.46 | 0.366 | 0.364 | 0.692 | -0.0533 | 1.28 | -0.21 | 1.14 | 0.199 | 1.19 | 0.881 | 0.792 | 1.78 | 1.7 | 0.151 | 0.411
11 | ATATGTATGTTACATCCGGGTCATTCAGGCTATG | 3.22 | 3.46 | 1.61 | 1.67 | 1.16 | 2.54 | 1.37 | 2.59 | 0.761 | 1.52 | 2.37 | 1.63 | 1.26 | 0.811 | 2.21 | 3.04 | 2.62 | 1.99
12 | GATACAGGGTCAGCTAGACGCCAGAGTATGGAAA | 0.771 | 2.21 | 0.485 | 0.334 | 1.15 | 1.76 | 0.0262 | 2.72 | -0.118 | 3.9 | 2.32 | 4.41 | 4.12 | 0.957 | 4.21 | 2.43 | 0.221 | 0.722
13 | CCTAGTTGGTCAAGGTCACACACGCTATAGGTAC | 2.68 | 3.52 | 0.555 | 1.3 | 4.56 | 4.41 | 2.97 | 4.88 | 4.38 | 4.17 | 4.21 | 4.84 | 4.85 | 2.36 | 5 | 4.11 | 4.42 | 4.32
14 | CCTTGCGGGTCACGAGGTTATAGCACGACGAGCG | 5.74 | 6.59 | 3.45 | 2.14 | 3.48 | 4.41 | 0.214 | 6.01 | 0.851 | 4.47 | 3.64 | 5.78 | 5.02 | 1.62 | 6.53 | 3.68 | 1.34 | 1.93
15 | GCAGACAGGTGAACCGCAGGTAACTCAGGGTGGC | 0.713 | 0.87 | -0.564 | -0.733 | -0.518 | 0.615 | -0.535 | 1.09 | -0.768 | 0.901 | 0.366 | 1.37 | 0.342 | -0.635 | 1.54 | 1.76 | -0.376 | -0.237
